Experimental data published in PubChem BioAssay AID1159580 (chemical genetic matrix, 2015).
Where “and” joins values, the source holds several entries; their conditions need not be identical. Equal entries are not always repeated. In all, about 5,500 compounds went through this assay and about 2,000 (36%) were called active. About 18% were inconclusive and are not listed. Rule as the data show it: active = normalized growth mostly below about 0.91 (no sharp cut-off); inconclusive = no clear call, values can overlap the other calls; inactive = mostly above about 0.92. The list shows a part of the results.

Assay: chemical genetic growth profiling, strain panel (AID 1159580);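 also: tested at 20 µM; growth read once vehicle control cultures reached saturation at 30 °C; 1 = growth at the plate median or of vehicle wells; lower values mean less growth of the strain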
Details: S. cerevisiae deletion strains, growth OD

Measured: normalized growth

C=CC(C1=CC(=O)C(OC)=CC1=O)c1ccc(O)cc1 (configuration not stated)
inactive: locus YAL013W, strain DEP1, active compounds read low 1.04 | locus YAL021C, strain ccr4, active compounds read low 1.03 | locus YAL026C, strain drs2, active compounds read low 0.977 | locus YAL030W, strain snc1, active compounds read low 1.01 | locus YBL061C, strain skt5, active compounds read low 0.996 | locus YBR009C, strain hhf1, active compounds read low 0.99 | locus YBR021W, strain FUR4, active compounds read low 1.04 | locus YBR023C, strain chs3, active compounds read low 0.992 | locus YBR171W, strain sec66, active compounds read low 1.02 | locus YBR229C, strain ROT2, active compounds read low 0.945 | locus YBR231C, strain swc5, active compounds read low 0.989 | locus YBR279W, strain paf1, active compounds read low 1 | locus YCL011C, strain gbp2, active compounds read low 0.998 | locus YCL016C, strain dcc1, active compounds read low 0.99 | locus YCL029C, strain bik1, active compounds read low 0.987 | locus YCL069W, strain vba3, active compounds read low 1.01 | locus YCR088W, strain abp1, active compounds read low 1.02 | locus YDL005C, strain med2, active compounds read low 0.999 | locus YDL035C, strain GPR1, active compounds read low 0.974 | locus YDL040C, strain nat1, active compounds read low 0.999 | locus YDL074C, strain BRE1, active compounds read low 0.987 | locus YDL101C, strain DUN1, active compounds read low 0.986 | locus YDL185W, strain tfp1, active compounds read low 0.944 | locus YDL192W, strain arf1, active compounds read low 0.981 | locus YDR001C, strain nth1, active compounds read low 1.01 | locus YDR069C, strain doa4, active compounds read low 0.991 | locus YDR101C, strain arx1, active compounds read low 0.991 | locus YDR137W, strain rgp1, active compounds read low 0.989 | locus YDR150W, strain NUM1, active compounds read low 1.01 | locus YDR159W, strain sac3, active compounds read low 0.94 | locus YDR162C, strain NBP2, active compounds read low 0.942 | locus YDR195W, strain ref2 1.03 | locus YDR297W, strain sur2, active compounds read low 0.986 | locus YDR318W, strain mcm21, active compounds read low 0.953 | locus YDR334W, strain swr1, active compounds read low 1.02 | locus YDR335W, strain msn5, active compounds read low 1.01 | locus YDR388W, active compounds read low 0.964 | locus YDR392W, strain spt3, active compounds read low 0.825 | locus YDR502C, strain sam2, active compounds read low 0.967 | locus YEL003W, strain gim4, active compounds read low 0.979 | locus YEL037C, strain rad23, active compounds read low 1.01 | locus YEL061C, strain CIN8 (second series), active compounds read low 1.01 | locus YEL061C, strain CIN8, active compounds read low 0.992 | locus YER015W, strain faa2, active compounds read low 0.995 | locus YER016W, strain bim1, active compounds read low 1 | locus YER110C, active compounds read low 0.927 | locus YER111C, strain swi4, active compounds read low 0.998 | locus YER155C, strain BEM2 (second series), active compounds read low 0.891 | locus YER155C, strain BEM2, active compounds read low 1 | locus YER167W, strain BCK2, active compounds read low 0.973 | locus YFR010W, strain ubp6, active compounds read low 0.998 | locus YGL078C, strain dbp3, active compounds read low 0.985 | locus YGL086W, strain mad1, active compounds read low 1 | locus YGL167C, strain pmr1, active compounds read low 1.01 | locus YGL173C, strain kem1, active compounds read low 0.997 | locus YGL227W, strain vid30, active compounds read low 0.999 | locus YGL240W, strain doc1, active compounds read low 0.972 | locus YGL248W, strain PDE1, active compounds read low 0.992 | locus YGL253W, strain hxk2, active compounds read low 1.02 | locus YGR078C, strain PAC10, active compounds read low 1.01 | locus YGR135W, strain pre9, active compounds read low 0.963 | locus YGR252W, strain gcn5, active compounds read low 0.904 | locus YHR013C, strain ard1, active compounds read low 1.02 | locus YHR027C, strain rpn1, active compounds read low 0.995 | locus YHR030C, strain SLT2, active compounds read low 0.98 and 1.04 | locus YHR079C, strain IRE1 (second series), active compounds read low 0.982 | locus YHR079C, strain IRE1, active compounds read low 1.01 | locus YHR094C, strain hxt1, active compounds read low 0.96 | locus YHR129C, strain ARP1, active compounds read low 0.991 | locus YHR142W, strain chs7, active compounds read low 1.01 | locus YHR200W, strain rpn10, active compounds read low 0.965 | locus YIL066C, strain RNR3, active compounds read low 0.92 | locus YIL073C, strain SPO22, active compounds read low 0.964 | locus YIL125W, strain kgd1, active compounds read low 0.987 | locus YIR030C, strain dcg1, active compounds read low 0.991 | locus YJL092W, strain hpr5, active compounds read low 1 | locus YJL095W, strain BCK1 (second series), active compounds read low 0.998 | locus YJL095W, strain BCK1, active compounds read low 1.03 and 1.06 | locus YJL115W, strain asf1, active compounds read low 1.02 | locus YJL129C, strain trk1, active compounds read low 1.03 | locus YJL134W, strain LCB3, active compounds read low 0.978 | locus YJL154C, strain vps35, active compounds read low 1.01 | locus YJL164C, strain tpk1, active compounds read low 0.987 | locus YJL166W, strain qcr8, active compounds read low 1 | locus YJL168C, strain set2, active compounds read low 0.984 | locus YJL187C, strain SWE1 (second series), active compounds read low 0.997 | locus YJL187C, strain SWE1, active compounds read low 1 | locus YJR043C, strain POL32, active compounds read low 0.941 | locus YJR066W, strain TOR1, active compounds read low 0.983 | locus YJR075W, strain HOC1, active compounds read low 1.01 | locus YKL009W, strain mrt4, active compounds read low 0.957 | locus YKL068W, active compounds read low 0.971 | locus YKL085W, strain MDH1 (second series), active compounds read low 0.987 | locus YKL085W, strain MDH1, active compounds read low 0.987 | locus YKL160W, strain elf1, active compounds read low 0.985 | locus YKL190W, strain CNB1, active compounds read low 1.01 | locus YKR001C, strain vps1, active compounds read low 0.966 | locus YKR026C, strain gcn3, active compounds read low 1.01 | locus YKR091W, strain srl3, active compounds read low 1.01 | locus YLL001W, strain dnm1, active compounds read low 0.958 | locus YLL026W, active compounds read low 1 | locus YLL041C, strain sdh2, active compounds read low 1.01 | locus YLR027C, strain aat2, active compounds read low 1 | locus YLR039C, strain RIC1, active compounds read low 1.02 | locus YLR058C, strain SHM2, active compounds read low 0.925 | locus YLR102C, strain apc9, active compounds read low 0.984 | locus YLR113W, strain HOG1, active compounds read low 0.967 | locus YLR221C, strain rsa3, active compounds read low 0.989 | locus YLR258W, strain gsy2, active compounds read low 1.01 | locus YLR262C, strain YPT6 (second series), active compounds read low 0.996 | locus YLR262C, strain YPT6, active compounds read low 1.01 | locus YLR268W, strain sec22, active compounds read low 1.01 | locus YLR320W, strain mms22, active compounds read low 0.988 | locus YLR330W, strain CHS5, active compounds read low 1 | locus YLR342W, strain FKS1 (second series), active compounds read low 0.935 | locus YLR342W, strain FKS1, active compounds read low 0.987 | locus YLR357W, strain rsc2, active compounds read low 0.993 | locus YLR370C, strain arc18, active compounds read low 1.01 | locus YLR371W, strain rom2, active compounds read low 0.965 | locus YLR384C, strain iki3, active compounds read low 1.03 | locus YLR418C, strain cdc73, active compounds read low 0.933 | locus YML016C, strain PPZ1, active compounds read low 0.976 | locus YML032C, strain rad52, active compounds read low 0.947 | locus YML120C, strain ndi1, active compounds read low 1 | locus YML124C, strain tub3, active compounds read low 0.99 | locus YMR058W, strain fet3, active compounds read low 1.01 | locus YMR078C, strain ctf18, active compounds read low 0.989 | locus YMR125W, strain sto1, active compounds read low 1.02 | locus YMR129W, active compounds read low 1 | locus YMR205C, strain PFK2, active compounds read low 0.992 | locus YMR223W, strain ubp8, active compounds read low 0.967 | locus YMR231W, strain pep5, active compounds read low 1.01 | locus YMR263W, strain SAP30, active compounds read low 1.01 | locus YMR307W, strain GAS1, active compounds read low 1.06 | locus YNL067W, strain RPL9B, active compounds read low 1.06 | locus YNL071W, strain lat1, active compounds read low 1.01 | locus YNL153C, strain GIM3, active compounds read low 1.01 | locus YNL183C, strain NPR1, active compounds read low 0.983 | locus YNL209W, strain ssb2, active compounds read low 0.994 | locus YNL233W, strain BNI4, active compounds read low 1.01 | locus YNL248C, strain rpa49, active compounds read low 1 | locus YNL250W, strain rad50, active compounds read low 0.98 | locus YNL271C, strain bni1, active compounds read low 0.99 | locus YNL298W, strain CLA4, active compounds read low 0.961 | locus YNL307C, strain MCK1, active compounds read low 0.969 | locus YNL322C, strain KRE1 (second series), active compounds read low 0.981 | locus YNL322C, strain KRE1, active compounds read low 0.994 | locus YNR049C, strain mso1, active compounds read low 1.01 | locus YNR052C, strain pop2, active compounds read low 0.981 | locus YOL012C, strain htz1 1.04 | locus YOL147C, strain pex11, active compounds read low 0.969 | locus YOR001W, strain rrp6, active compounds read low 0.986 | locus YOR061W, strain CKA2, active compounds read low 0.954 | locus YOR069W, strain VPS5, active compounds read low 0.986 | locus YOR070C, strain gyp1, active compounds read low 0.982 | locus YOR080W, strain dia2, active compounds read low 0.992 | locus YOR083W, strain WHI5, active compounds read low 0.977 | locus YOR106W, strain vam3, active compounds read low 0.989 | locus YOR136W, strain idh2, active compounds read low 0.976 | locus YOR144C, strain elg1, active compounds read low 0.98 | locus YOR184W, strain ser1, active compounds read low 0.941 | locus YOR231W, strain MKK1, active compounds read low 1.03 | locus YOR265W, strain rbl2, active compounds read low 1 | locus YOR270C, strain vph1, active compounds read low 1.02 | locus YOR290C, strain snf2, active compounds read low 0.984 | locus YOR316C, strain cot1, active compounds read low 0.982 | locus YPL051W, strain arl3, active compounds read low 0.979 | locus YPL078C, strain atp4, active compounds read low 0.98 | locus YPL106C, strain sse1, active compounds read low 1.01 | locus YPL240C, strain hsp82, active compounds read low 1.01 | locus YPL241C, strain CIN2, active compounds read low 0.983 | locus YPL256C, strain CLN2, active compounds read low 1.06 | locus YPR119W, strain clb2, active compounds read low 0.99 | locus YPR141C, strain kar3, active compounds read low 0.984 | locus YPR163C, strain tif3, active compounds read low 0.979 | locus YPR167C, strain met16, active compounds read low 0.974 | strain wtn01, active compounds read low 0.994
